Targets with a hit are over-represented here; the source holds about 7,900 in all. About 0.6% of all pairs of compound and target were hits.
Compound: CCCS(=O)(=O)Nc1ccc(F)c(C(=O)c2c[nH]c3ncc(-c4ccc(Cl)cc4)cc23)c1F [vemurafenib]
Experiment: log2 fold change, soluble protein after heating vs DMSO (PISA); higher = thermal stabilisation; K562 cells, 10 uM, 30 min; active = over 0.2 and 3.5 SD of the protein, either way, in both replicates (recomputed)
Outline: (§1)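 K562 cells (2×10^6 cells/mL) were treated with 10 μM compound for 30 min, and aliquots were heated for 3 min over 48°C-58°C. Pooled aliquots were extracted in PBS with 0.5% NP-40 at 4°C, and the supernatant after 21,000xg for 90 min was measured by TMTpro 16plex LC-MS/MS with channel sums equalised. Reported thermal stability, relative to control samples and from duplicates, is a log2 fold change.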

Sequence of UniProt Q0VG06 (Q0VG06 whole entry, looked up): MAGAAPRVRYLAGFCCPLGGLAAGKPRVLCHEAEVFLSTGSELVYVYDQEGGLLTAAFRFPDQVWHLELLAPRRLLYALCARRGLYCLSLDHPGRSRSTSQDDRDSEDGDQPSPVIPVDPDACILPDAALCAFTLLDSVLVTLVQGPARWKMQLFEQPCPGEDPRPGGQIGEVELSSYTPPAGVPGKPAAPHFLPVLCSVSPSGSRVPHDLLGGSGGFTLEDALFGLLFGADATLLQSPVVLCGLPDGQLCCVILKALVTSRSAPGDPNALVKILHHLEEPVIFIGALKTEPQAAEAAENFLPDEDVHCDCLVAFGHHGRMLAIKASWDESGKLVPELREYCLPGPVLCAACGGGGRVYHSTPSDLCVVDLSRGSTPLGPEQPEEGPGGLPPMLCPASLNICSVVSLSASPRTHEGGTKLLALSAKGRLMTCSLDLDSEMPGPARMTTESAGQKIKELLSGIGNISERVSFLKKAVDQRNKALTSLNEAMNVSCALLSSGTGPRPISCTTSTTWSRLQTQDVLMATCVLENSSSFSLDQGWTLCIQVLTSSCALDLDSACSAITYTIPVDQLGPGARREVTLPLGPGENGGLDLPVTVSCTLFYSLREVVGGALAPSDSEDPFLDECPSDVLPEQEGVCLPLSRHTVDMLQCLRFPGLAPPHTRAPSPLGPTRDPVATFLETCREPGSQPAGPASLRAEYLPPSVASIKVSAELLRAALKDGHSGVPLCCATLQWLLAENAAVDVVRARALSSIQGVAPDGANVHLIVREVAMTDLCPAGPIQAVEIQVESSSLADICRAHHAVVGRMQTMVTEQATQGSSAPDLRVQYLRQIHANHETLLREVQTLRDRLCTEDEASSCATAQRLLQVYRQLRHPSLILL
Sequence of UniProt Q9NRY5 (Q9NRY5 whole entry, looked up): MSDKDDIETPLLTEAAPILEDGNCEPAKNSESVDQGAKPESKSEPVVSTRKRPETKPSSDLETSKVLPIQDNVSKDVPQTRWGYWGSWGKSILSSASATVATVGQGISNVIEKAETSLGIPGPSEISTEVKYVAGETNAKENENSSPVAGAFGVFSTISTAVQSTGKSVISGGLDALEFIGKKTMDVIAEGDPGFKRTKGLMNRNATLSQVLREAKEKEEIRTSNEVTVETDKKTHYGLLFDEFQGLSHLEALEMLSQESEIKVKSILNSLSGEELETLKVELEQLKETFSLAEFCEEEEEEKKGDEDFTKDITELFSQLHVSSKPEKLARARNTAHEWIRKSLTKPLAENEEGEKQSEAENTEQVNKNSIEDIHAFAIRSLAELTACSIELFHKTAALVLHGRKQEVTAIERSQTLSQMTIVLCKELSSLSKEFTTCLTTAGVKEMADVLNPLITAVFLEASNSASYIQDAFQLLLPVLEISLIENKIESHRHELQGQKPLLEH
Sequence of UniProt P18074 (P18074 whole entry, looked up): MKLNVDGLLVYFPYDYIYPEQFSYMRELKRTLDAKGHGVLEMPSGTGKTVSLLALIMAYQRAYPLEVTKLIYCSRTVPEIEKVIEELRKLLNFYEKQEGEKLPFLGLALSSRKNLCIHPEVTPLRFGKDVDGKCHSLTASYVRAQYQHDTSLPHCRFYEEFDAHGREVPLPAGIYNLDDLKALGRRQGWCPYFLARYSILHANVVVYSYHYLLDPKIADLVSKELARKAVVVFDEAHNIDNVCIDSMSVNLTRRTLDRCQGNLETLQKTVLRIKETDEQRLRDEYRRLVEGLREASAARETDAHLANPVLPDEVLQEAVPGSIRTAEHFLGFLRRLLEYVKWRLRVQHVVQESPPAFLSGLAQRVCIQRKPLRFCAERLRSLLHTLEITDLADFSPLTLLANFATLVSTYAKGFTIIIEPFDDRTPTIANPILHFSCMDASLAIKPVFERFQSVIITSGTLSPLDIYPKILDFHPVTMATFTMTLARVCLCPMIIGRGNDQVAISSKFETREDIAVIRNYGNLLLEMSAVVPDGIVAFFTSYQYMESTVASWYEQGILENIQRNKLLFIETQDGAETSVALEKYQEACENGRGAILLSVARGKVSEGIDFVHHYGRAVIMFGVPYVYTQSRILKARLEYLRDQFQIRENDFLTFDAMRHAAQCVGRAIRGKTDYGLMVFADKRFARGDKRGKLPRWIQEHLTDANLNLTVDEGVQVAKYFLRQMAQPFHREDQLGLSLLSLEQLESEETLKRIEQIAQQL
Sequence of UniProt Q8IYI6 (Q8IYI6 whole entry, looked up): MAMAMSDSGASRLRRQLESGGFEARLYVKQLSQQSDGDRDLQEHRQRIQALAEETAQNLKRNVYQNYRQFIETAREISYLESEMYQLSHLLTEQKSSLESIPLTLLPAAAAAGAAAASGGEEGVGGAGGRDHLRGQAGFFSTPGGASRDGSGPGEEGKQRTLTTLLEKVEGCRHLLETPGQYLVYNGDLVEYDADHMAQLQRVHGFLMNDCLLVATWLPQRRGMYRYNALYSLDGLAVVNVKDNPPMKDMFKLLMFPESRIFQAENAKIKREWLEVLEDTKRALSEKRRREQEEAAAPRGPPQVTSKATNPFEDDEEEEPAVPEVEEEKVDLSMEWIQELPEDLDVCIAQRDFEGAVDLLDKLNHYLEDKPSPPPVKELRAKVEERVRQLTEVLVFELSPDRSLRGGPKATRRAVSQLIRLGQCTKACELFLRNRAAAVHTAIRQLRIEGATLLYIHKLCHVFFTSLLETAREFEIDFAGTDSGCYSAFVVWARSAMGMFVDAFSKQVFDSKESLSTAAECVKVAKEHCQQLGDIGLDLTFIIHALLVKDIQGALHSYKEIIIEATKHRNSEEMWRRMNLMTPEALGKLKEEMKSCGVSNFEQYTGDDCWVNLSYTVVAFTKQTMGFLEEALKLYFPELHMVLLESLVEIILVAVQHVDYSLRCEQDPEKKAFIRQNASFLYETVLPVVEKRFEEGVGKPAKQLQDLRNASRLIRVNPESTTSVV
Sequence of UniProt O60888 (O60888 whole entry, looked up): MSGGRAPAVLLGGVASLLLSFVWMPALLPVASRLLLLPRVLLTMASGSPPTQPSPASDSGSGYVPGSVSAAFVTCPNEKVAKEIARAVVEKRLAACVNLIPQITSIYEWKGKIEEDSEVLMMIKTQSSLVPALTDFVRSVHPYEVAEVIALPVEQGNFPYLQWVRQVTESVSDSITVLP
Sequence of UniProt Q16850 (Q16850 whole entry, looked up): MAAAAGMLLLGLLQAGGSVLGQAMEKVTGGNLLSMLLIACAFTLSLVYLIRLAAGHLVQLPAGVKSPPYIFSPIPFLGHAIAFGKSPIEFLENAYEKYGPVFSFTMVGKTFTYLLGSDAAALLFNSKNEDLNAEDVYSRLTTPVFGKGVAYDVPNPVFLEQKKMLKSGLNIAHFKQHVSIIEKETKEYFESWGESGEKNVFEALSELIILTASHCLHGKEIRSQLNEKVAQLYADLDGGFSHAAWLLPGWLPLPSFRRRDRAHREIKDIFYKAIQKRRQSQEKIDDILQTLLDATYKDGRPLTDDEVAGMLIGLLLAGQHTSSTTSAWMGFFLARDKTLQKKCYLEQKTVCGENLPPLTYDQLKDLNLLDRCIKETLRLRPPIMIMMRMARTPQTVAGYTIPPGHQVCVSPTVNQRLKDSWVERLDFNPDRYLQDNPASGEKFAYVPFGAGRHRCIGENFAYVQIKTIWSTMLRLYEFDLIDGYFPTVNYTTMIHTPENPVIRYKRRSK
Sequence of UniProt Q9H467 (Q9H467 whole entry, looked up): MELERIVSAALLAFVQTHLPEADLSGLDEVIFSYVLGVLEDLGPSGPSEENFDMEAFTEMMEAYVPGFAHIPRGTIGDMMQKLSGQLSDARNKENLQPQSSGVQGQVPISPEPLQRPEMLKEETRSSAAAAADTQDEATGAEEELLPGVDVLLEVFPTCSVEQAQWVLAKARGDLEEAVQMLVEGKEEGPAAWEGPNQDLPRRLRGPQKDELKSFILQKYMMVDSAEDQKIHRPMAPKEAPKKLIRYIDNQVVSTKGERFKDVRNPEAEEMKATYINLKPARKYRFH
Sequence of UniProt P98082 (P98082 whole entry, looked up): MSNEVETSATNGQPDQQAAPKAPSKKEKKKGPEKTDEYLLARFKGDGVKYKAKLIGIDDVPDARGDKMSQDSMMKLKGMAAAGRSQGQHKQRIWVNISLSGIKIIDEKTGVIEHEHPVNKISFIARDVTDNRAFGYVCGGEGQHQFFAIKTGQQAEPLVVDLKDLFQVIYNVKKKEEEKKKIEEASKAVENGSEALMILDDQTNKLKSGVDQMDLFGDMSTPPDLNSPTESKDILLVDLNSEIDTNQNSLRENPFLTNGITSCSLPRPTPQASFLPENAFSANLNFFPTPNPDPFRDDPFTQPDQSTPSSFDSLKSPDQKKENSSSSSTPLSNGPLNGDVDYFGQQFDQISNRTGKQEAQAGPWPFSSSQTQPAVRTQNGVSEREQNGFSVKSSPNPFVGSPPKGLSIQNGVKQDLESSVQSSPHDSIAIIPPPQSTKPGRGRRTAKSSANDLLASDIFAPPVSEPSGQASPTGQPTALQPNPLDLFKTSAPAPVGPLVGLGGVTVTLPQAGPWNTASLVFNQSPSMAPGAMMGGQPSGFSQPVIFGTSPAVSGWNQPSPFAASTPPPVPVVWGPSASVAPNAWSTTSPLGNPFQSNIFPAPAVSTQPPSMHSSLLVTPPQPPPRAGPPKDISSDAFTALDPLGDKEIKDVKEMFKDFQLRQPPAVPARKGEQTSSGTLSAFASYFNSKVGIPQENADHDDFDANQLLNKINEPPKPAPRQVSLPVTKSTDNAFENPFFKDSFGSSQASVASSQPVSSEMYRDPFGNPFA
Sequence of UniProt Q6P3W2 (Q6P3W2 whole entry, looked up): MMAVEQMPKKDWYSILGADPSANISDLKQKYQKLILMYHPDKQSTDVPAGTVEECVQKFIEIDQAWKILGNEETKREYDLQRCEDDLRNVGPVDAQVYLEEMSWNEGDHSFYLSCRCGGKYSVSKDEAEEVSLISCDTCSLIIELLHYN
Sequence of UniProt Q9H773 (Q9H773 whole entry, looked up): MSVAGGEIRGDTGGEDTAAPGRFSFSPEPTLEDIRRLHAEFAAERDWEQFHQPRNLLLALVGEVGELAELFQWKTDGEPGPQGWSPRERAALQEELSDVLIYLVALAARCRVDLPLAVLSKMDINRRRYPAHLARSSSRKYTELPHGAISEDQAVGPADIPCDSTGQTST

log2 fold change, inactive:
ECPAS (UniProt Q5VYK3) 0.084
FAAP100 (UniProt Q0VG06) 0
DCTN1 isoform 4 (UniProt Q14203) -0.015
DMAC1 (UniProt Q96GE9) -0.18
DBNL isoform 3 (UniProt Q9UJU6) 0.07
DNAJC24 (UniProt Q6P3W2) 0.008
EIF4E2 (UniProt O60573) 0.126
DHPS (UniProt P49366) 0.067
DBR1 (UniProt Q9UK59) 0.024
ELOC (UniProt Q15369) 0.017
EXOC8 (UniProt Q8IYI6) 0.048
EEF1D isoform 2 (UniProt P29692) -0.044
DHRS7B (UniProt Q6IAN0) 0.066
ERCC2 (UniProt P18074) 0.166
EIF2S3 (UniProt P41091) -0.029
CYP51A1 (UniProt Q16850) 0.029
FAM114A2 (UniProt Q9NRY5) 0.001
CUTA isoform 2 (UniProt O60888) 0
EEF1B2 (UniProt P24534) 0.024
DCTPP1 (UniProt Q9H773) 0.126
EED, A0A5F9ZI63 -0.02
DTWD1 (UniProt Q8N5C7) 0.115
EEF1A1 (UniProt P68104) 0.031
FAM177A1 isoform 2 (UniProt Q8N128) -0.061
E2F4 (UniProt Q16254) -0.001
FAM50A (UniProt Q14320) 0.049
DIAPH1 (UniProt O60610) 0.041
DUS3L (UniProt Q96G46) 0.042
DLD (UniProt P09622) -0.021
CUEDC2 (UniProt Q9H467) 0.009
DHCR24 (UniProt Q15392) -0.114
CTNNB1 (UniProt P35222) -0.22
DHX36 (UniProt Q9H2U1) 0.012
DYNC1I2 isoform 5 (UniProt Q13409) -0.009
DTNBP1 (UniProt Q96EV8) 0.021
DIP2A (UniProt Q14689) 0.05
DNAAF2 (UniProt Q9NVR5) 0.043
DAB2 (UniProt P98082) -0.033
DNAJC19 (UniProt Q96DA6) 0.003

Compound: CCCS(=O)(=O)Nc1ccc(F)c(C(=O)c2c[nH]c3ncc(Cl)cc23)c1F
Experiment: as above
Outline: as §1

log2 fold change, inactive:
ECPAS (UniProt Q5VYK3) 0.059
FAAP100 (UniProt Q0VG06) -0.033
DCTN1 isoform 4 (UniProt Q14203) 0.019
DMAC1 (UniProt Q96GE9) -0.035
DBNL isoform 3 (UniProt Q9UJU6) 0.1
DNAJC24 (UniProt Q6P3W2) -0.034
EIF4E2 (UniProt O60573) 0.069
DHPS (UniProt P49366) 0.008
DBR1 (UniProt Q9UK59) 0.037
ELOC (UniProt Q15369) 0.031
EXOC8 (UniProt Q8IYI6) 0.01
EEF1D isoform 2 (UniProt P29692) 0.049
DHRS7B (UniProt Q6IAN0) 0.06
ERCC2 (UniProt P18074) 0.036
EIF2S3 (UniProt P41091) 0.007
CYP51A1 (UniProt Q16850) -0.015
FAM114A2 (UniProt Q9NRY5) 0.061
CUTA isoform 2 (UniProt O60888) 0.044
EEF1B2 (UniProt P24534) 0.02
DCTPP1 (UniProt Q9H773) -0.043
EED, A0A5F9ZI63 0.025
DTWD1 (UniProt Q8N5C7) -0.013
EEF1A1 (UniProt P68104) 0.022
FAM177A1 isoform 2 (UniProt Q8N128) 0.014
E2F4 (UniProt Q16254) 0.02
FAM50A (UniProt Q14320) 0.035
DIAPH1 (UniProt O60610) 0.062
DUS3L (UniProt Q96G46) 0.031
DLD (UniProt P09622) -0.01
CUEDC2 (UniProt Q9H467) 0.032
DHCR24 (UniProt Q15392) -0.012
CTNNB1 (UniProt P35222) -0.002
DHX36 (UniProt Q9H2U1) 0.02
DYNC1I2 isoform 5 (UniProt Q13409) 0.005
DTNBP1 (UniProt Q96EV8) 0.017
DIP2A (UniProt Q14689) -0.009
DNAAF2 (UniProt Q9NVR5) -0.038
DAB2 (UniProt P98082) 0.064
DNAJC19 (UniProt Q96DA6) 0.035

From the supplement of paper PMC10849652
